# Test results reported in PubChem BioAssay (NCATS).
# Records with an inconclusive call do not appear. Active and inactive are the calls of the source. Unless noted, the call rests on the fitted dose curve; in most records, active means well fitted curve in the direction sought with a large enough effect; inconclusive means small, poorly fitted or top-dose-only effect, or another doubt; inactive means no such curve, though single readings can be large; an effect the other way counts as inactive or inconclusive.
# Columns and labels:
# [1] = molecular target: Lysosomal acid glucosylceramidase (Homo sapiens) (UniProt P04062); assay: Glucocerebrosidase-p2 (AID 348; in the data active means potency below about 10 µM; further: potency means the concentration at half of the fitted maximal effect); conditions: purified GBA, blue fluorogenic substrate, 40 min
# Lysosomal acid glucosylceramidase (Homo sapiens), sequence (P04062 whole entry, looked up): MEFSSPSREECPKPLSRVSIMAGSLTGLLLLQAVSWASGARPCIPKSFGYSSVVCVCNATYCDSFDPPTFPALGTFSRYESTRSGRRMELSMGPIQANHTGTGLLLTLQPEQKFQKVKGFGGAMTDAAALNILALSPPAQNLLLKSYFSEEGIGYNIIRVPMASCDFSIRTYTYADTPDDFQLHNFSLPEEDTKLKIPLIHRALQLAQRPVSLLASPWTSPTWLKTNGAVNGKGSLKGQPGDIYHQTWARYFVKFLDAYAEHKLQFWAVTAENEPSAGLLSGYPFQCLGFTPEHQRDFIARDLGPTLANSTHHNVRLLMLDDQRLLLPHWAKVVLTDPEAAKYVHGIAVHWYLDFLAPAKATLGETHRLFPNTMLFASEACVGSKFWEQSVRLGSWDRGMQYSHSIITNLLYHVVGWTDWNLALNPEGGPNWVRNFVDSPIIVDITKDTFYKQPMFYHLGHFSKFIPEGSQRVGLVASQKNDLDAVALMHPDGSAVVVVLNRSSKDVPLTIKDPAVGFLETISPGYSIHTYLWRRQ
# How it was run: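 Compounds titrated from 0.6 nM upwards against 0.2 nM enzyme in pH 5.9 citric acid/KH2PO4, taurocholate, tween-20; blue fluorogenic substrate 80 uM, 40 min room temperature, stopped and read Ex 365/Em 440 for AC50.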
# [2] = AP1 Signaling Pathway (AID 357; active means well fitted curve in either direction with a large enough effect, not every such curve was filed as active; further: on the % scale 0 is the no-effect control and ±100 the full control effect); conditions: ME-180 AP-1-bla reporter, EGF-induced, beta-lactamase ratio, 5 h; at 7.69 µM (top of the series) unless noted
# How it was run: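 ME-180 cells with beta-lactamase reporter under AP-1 response element, stimulated with EC50 EGF; compounds tested in titration series, 5 h at 37 °C. CCF4 substrate added 2.5 h at room temperature; 460/530 nm emission ratio gave %activity and AC50.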
# [3] = molecular target: Cytochrome P450 1A2 (Homo sapiens) (UniProt P05177); assay: p450-cyp1a2 (AID 410; calls by dose curve; further: potency means the concentration at half of the fitted maximal effect;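 on activity change, negative = inhibition: -100% = full effect of reference inhibitor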); conditions: recombinant CYP1A2, luciferin-ME demethylation, luminescence; series mostly up to 57 µM
# Cytochrome P450 1A2 (Homo sapiens), sequence (P05177 whole entry, looked up): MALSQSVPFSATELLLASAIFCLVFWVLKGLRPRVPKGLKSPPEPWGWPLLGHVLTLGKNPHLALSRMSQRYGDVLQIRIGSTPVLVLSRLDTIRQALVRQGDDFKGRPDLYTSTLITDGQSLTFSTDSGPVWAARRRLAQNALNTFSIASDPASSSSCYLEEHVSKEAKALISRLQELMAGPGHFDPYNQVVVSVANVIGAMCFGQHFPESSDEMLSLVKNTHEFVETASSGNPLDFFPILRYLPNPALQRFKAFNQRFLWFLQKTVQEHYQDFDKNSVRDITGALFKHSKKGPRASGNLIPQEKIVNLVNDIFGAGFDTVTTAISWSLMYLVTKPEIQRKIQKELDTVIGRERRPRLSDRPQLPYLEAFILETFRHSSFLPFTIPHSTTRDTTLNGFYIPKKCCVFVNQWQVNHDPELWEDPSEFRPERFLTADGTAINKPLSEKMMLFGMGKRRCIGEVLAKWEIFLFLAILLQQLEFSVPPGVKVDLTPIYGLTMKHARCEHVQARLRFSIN
# How it was run: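 Inhibition was calculated relative to 57 uM furafylline (full inhibition). The reaction used human CYP1A2 at 20nM with Luciferin-ME at its Km, 100uM, driven by an NADPH-regenerating system for 60 min at room temperature.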
# [4] = NFAT Signaling Pathway (AID 444; active means well fitted curve in either direction with a large enough effect, not every such curve was filed as active;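 further: carbachol stimulus at about its EC50 of 1 µM final; on the % scale 0 is the no-effect control and ±100 the full control effect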); conditions: Jurkat NFAT-bla M1, carbachol, beta-lactamase ratio, 5 h; at 7.69 µM (top of the series) unless noted
# How it was run: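 Jurkat cells with NFAT-driven β-lactamase reporter and co-expressed M1 receptor, stimulated with carbachol (final 1 uM, ~EC50), compound titration, 5 h at 37 °C. CCF4 loaded 1 h at RT; 460/530 nm ratio gave %activity and AC50.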
# [5] = molecular target: Glucocorticoid receptor (Homo sapiens) (UniProt P04150); assay: GR-GFP Redistribution (AID 450;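 active means compounds whose dose series gives a full or clear partial fitted curve of increased nuclear translocation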; further: potency means the concentration at half of the fitted maximal effect); conditions: U2OS GR-GFP nuclear translocation, laser cytometry, 2 h
# Glucocorticoid receptor (Homo sapiens), sequence (P04150 whole entry, looked up, the tested form may be a part): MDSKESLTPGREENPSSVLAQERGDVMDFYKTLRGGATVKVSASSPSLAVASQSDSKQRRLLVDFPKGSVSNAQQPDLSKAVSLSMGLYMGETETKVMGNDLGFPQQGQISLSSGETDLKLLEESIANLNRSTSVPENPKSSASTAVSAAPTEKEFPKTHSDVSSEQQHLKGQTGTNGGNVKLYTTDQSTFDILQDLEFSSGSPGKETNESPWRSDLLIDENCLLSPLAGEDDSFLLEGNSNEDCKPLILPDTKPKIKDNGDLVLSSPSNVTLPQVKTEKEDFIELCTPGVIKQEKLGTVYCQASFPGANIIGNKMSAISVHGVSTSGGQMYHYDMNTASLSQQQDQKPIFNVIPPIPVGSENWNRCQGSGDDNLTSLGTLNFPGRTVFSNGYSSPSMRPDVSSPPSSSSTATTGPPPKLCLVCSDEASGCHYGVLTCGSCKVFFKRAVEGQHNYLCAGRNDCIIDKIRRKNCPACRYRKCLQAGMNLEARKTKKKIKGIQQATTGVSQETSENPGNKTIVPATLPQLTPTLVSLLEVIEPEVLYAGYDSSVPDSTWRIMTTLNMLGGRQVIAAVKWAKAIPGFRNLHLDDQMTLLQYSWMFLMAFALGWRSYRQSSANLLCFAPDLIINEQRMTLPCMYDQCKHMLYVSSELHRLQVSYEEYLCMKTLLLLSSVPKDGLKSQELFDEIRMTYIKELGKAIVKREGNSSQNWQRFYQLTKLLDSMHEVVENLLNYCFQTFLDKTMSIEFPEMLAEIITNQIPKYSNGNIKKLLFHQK
# [6] = molecular target: Glucocorticoid receptor (Homo sapiens) (UniProt P04150); assay: GR-EFC Redistribution (AID 451; calls by dose curve; further: potency means the concentration at half of the fitted maximal effect); conditions: CHO-K1 GR-EFC translocation, beta-gal luminescence, 2 h
# How it was run: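 CHO-K1 cells expressing nuclear EA and GR-ED fragments of b-gal; compounds titrated up to 46 uM final, 2 h at 37 C. GR nuclear translocation read as complemented b-gal luminescence after 1 h RT detection.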
# [7] = molecular target: Cytochrome P450 3A4 (Homo sapiens) (UniProt P08684); assay: qHTS Assay for Activators of Cytochrome P450 3A4 (AID 885); conditions: recombinant CYP3A4, Luciferin-PPXE luminescence, 60 min; series mostly up to 57.1 µM; further: nearly all actives have a fitted effect of over 65% in size
# Cytochrome P450 3A4 (Homo sapiens), sequence (P08684 whole entry, looked up): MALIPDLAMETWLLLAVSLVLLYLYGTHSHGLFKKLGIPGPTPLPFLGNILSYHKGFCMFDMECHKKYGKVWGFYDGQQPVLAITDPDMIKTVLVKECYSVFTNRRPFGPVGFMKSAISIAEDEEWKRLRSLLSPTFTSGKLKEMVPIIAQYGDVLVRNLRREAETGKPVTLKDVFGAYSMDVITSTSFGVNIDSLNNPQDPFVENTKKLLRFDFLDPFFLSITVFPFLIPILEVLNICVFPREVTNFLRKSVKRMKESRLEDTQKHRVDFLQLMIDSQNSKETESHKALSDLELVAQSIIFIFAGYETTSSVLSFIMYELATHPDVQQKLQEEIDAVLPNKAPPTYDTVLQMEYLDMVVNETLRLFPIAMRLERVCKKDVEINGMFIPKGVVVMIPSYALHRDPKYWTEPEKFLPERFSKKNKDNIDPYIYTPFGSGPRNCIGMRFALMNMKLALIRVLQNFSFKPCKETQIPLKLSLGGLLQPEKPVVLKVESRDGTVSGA
# How it was run: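 Human CYP3A4 (20 nM) with Luciferin-PPXE at 25 uM (its KM) in 200 mM KPO4; 10 min compound preincubation, then NADPH regeneration and 60 min reaction at RT. Luciferin read by luminescence; normalized to 57 uM ketoconazole full inhibition.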
# [8] = qHTS Assay for Lipid Storage Modulators (AID 1519; calls by dose curve); conditions: Drosophila S3 cells, BODIPY lipid droplet/cell ratio, laser cytometry, cells loaded with oleic acid; for activity change, negative = inhibition: at 57.5 µM (top of the series)
# How it was run: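 Cells seeded at 5,000 per well were treated with compounds over a concentration series and loaded with oleic acid (400 uM, as added). Lipid droplet fluorescence (488 nm excitation, 500-530 nm channel) was read by laser-scanning cytometry and normalized to 20 uM Triacsin C.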
# [9] = molecular target: Dual specificity protein kinase CLK4 (Homo sapiens) (UniProt Q9HAZ1); assay: qHTS Assay for Inhibitors of CDC-like Kinase 4 (Kinase-Glo Assay) (AID 1770); conditions: recombinant Clk4, Kinase-Glo ATP depletion luminescence; series mostly up to 66.7 µM; further: nearly all actives have a fitted effect of over 65% in size; further: potency means the concentration at half of the fitted maximal effect
# Dual specificity protein kinase CLK4 (Homo sapiens), sequence (Q9HAZ1 whole entry, looked up): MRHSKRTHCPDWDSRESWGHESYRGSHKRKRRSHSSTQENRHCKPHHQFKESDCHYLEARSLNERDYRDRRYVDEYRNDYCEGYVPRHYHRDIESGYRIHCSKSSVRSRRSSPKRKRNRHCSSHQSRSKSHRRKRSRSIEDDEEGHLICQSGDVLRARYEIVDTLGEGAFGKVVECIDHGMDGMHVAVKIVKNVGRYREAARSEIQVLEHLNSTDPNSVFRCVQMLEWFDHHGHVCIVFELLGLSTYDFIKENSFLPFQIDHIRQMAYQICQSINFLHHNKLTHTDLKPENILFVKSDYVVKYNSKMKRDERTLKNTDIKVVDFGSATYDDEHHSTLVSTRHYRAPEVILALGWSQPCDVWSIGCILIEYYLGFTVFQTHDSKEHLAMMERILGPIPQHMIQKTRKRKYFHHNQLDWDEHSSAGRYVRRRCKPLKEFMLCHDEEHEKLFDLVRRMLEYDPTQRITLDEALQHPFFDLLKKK
# How it was run: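 Inhibition was judged from remaining ATP, measured by Ultra-Glo luciferase bioluminescence after Clk4 (25 nM) had acted on RS peptide at 1 uM ATP for 4.5 hours, room temperature.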
# [10] = molecular target: Dual specificity protein kinase CLK4 (Homo sapiens) (UniProt Q9HAZ1); assay: qHTS Assay for Inhibitors of CDC-like Kinase 4 (ADP-Glo Assay) (AID 1771); conditions: recombinant CLK4, ADP-Glo luminescence; series mostly up to 80 µM; further: nearly all actives have a fitted effect of over 70% in size; further: potency means the concentration at half of the fitted maximal effect
# How it was run: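 Kinase reaction: Clk4 at 25 nM, RS repeat peptide substrate at 100 uM, ATP at 1 uM, 1 hr, room temperature. Product ADP detected as luciferase signal via ADP-Glo.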
# [11] = molecular target: Dual specificity protein kinase CLK4 (Homo sapiens) (UniProt Q9HAZ1); assay: qHTS Assay for Inhibitors of CDC-like Kinase 4 (ADP-FP Assay) (AID 1795); conditions: Transcreener ADP fluorescence polarization; series mostly up to 50 µM; further: nearly all actives have a fitted effect of over 60% in size; further: potency means the concentration at half of the fitted maximal effect
# How it was run: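 Inhibition of ADP formation by 6.25 nM Clk4 is measured using 1 uM ATP and 100 uM RS repeat peptide over one hour. Produced ADP displaces a fluorescent tracer from antibody, lowering polarization.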
# [12] = molecular target: Ubiquitin carboxyl-terminal hydrolase 1 (Homo sapiens) (UniProt O94782); assay: Inhibitors of USP1/UAF1: Pilot qHTS (AID 504865); conditions: purified USP1/UAF1, Ub-rhodamine cleavage fluorescence; series mostly up to 54.9 µM; further: nearly all actives have a fitted effect of over 35% in size; further: potency means the concentration at half of the fitted maximal effect
# Ubiquitin carboxyl-terminal hydrolase 1 (Homo sapiens), sequence (O94782 whole entry, looked up): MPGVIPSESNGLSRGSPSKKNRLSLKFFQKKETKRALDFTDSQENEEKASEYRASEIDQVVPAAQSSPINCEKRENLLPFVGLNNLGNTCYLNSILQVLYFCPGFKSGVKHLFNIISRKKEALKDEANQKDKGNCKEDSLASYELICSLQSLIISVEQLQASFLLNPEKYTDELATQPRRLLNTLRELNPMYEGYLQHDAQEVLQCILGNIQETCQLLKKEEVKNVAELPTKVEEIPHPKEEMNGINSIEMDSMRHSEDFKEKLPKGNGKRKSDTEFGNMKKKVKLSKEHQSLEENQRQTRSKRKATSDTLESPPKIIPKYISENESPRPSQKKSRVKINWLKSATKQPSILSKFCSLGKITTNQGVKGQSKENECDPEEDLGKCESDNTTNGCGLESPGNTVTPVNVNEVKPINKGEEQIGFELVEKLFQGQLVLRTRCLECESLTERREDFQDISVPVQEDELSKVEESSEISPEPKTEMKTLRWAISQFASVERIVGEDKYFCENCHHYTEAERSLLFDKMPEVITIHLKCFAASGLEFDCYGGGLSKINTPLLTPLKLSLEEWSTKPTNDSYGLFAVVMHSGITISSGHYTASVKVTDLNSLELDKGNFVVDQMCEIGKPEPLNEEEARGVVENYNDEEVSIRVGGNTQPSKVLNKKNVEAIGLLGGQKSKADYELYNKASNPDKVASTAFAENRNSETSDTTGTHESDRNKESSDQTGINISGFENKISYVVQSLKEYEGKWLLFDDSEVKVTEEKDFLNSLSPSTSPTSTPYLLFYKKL
# How it was run: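 Kinetic fluorescence assay: 1nM USP1/UAF1, 15 min compound preincubation, then 150nM Ub-Rho; 480/540 nm.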
# [13] = molecular target: Mitogen-activated protein kinase 10 (Mus musculus) (UniProt Q61831); assay: JNK3 AlphaScreen Assay (AID 530; active means well fitted curve in either direction with a large enough effect, not every such curve was filed as active;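 further: kinase came from lysate of stimulated human HepG2 cells; signal reports phosphorylation of biotinylated GST-cJun 1-79 at Ser73 with 10 µM ATP; on the % scale 0 is the no-effect control and ±100 the full control effect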); conditions: JNK3 lysate, c-Jun phosphorylation; series mostly up to 57.1 µM
# How it was run: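 qHTS format: compounds tested as titrations against IL-1beta/TNF-alpha-activated HepG2 lysate JNK3 with biotin-GST-cJun substrate and 10 uM ATP at room temperature. Loss of anti-phospho-cJun AlphaScreen signal indicates inhibition.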
# [14] = Stat Signaling Pathway (AID 446; active means well fitted curve in either direction with a large enough effect, not every such curve was filed as active;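 further: ME-180 cervical cancer cells given 40 pM IL-6 alongside compound; SIE-controlled beta-lactamase reporter measured as 460/530 nm FRET emission ratio; on the % scale 0 is the no-effect control and ±100 the full control effect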); conditions: ME-180 SIE beta-lactamase reporter, IL-6 stimulated, 5 h; at 7.69 µM (top of the series) unless noted
# How it was run: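 ME-180 cells carrying a SIE-driven beta-lactamase reporter are stimulated with 40 pM IL-6 for 5 h at 37C in the presence of compound. The 460/530 nm FRET substrate ratio is read after 2.5 h at RT. Data are normalised to 300 pM IL-6 and to 125 nM JAK inhibitor controls.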
# [15] = molecular target: 3',5'-cyclic-AMP phosphodiesterase 4B (Homo sapiens) (UniProt Q07343); assay: qHTS Assay for Inhibitors of PDE-IV (AID 607; active means well fitted activation curve with a large enough effect in the main read-out, with a control signal flat, not every such curve was filed as active; further: % of control where 0% means no effect); conditions: HEK293 ACTOne CNG channel cells, membrane potential fluorescence; series mostly up to 22.9 µM
# 3',5'-cyclic-AMP phosphodiesterase 4B (Homo sapiens), sequence (Q07343 whole entry, looked up): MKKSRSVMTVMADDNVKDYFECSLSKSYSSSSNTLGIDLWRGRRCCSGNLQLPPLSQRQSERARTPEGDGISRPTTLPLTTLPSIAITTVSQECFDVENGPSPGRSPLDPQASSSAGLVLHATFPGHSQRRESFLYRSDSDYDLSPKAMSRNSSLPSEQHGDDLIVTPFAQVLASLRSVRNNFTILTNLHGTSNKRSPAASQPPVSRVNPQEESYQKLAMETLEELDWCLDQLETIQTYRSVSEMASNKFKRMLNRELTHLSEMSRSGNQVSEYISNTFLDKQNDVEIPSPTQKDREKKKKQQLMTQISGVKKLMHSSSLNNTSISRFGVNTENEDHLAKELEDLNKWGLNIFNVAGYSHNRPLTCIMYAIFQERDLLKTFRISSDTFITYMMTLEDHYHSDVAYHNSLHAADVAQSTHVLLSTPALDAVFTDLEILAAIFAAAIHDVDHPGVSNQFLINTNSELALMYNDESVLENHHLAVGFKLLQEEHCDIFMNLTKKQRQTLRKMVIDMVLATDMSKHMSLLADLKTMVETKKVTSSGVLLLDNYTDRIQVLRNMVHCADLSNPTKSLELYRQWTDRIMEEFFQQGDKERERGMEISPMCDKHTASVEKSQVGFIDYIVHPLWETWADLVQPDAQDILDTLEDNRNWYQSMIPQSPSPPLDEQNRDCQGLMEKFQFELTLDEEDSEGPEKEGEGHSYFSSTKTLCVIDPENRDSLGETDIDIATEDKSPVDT
# How it was run: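 HEK293 ACTOne cells with CNG channel (1000/well), endogenous PDE4; membrane potential dye, compounds up to 22.9 uM final. Fluorescence Ex 535/Em 590; RO 20-1724 (100 uM final) as reference.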
# [16] = molecular target: Cytochrome P450 3A4 (Homo sapiens) (UniProt P08684); assay: qHTS Assay for Inhibitors and Substrates of Cytochrome P450 3A4 (AID 884); conditions: recombinant CYP3A4, Luciferin-PPXE luminescence; series mostly up to 57.1 µM; further: potency means the concentration at half of the fitted maximal effect; nearly all actives have a fitted effect of over 50% in size
# How it was run: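 20 nM human CYP3A4 with 25 uM Luciferin-PPXE (at KM) in 200 mM KPO4, preincubated 10 min with compound; NADPH regeneration started a 60 min RT reaction. Luciferin detected by luminescence, normalized to 57 uM ketoconazole as full inhibition.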
# [17] = qHTS Assay for Identification of Small Molecule Agonists for Hypoxia Response Element Signaling Pathway (AID 914; active means well fitted activation curve with a large enough effect in the signal ratio, with a control signal flat, not every such curve was filed as active; the % refers to the signal ratio; further: potency means the concentration at half of the fitted maximal effect; on activation: % of control where 0% means no effect); conditions: ME-180 (cervical carcinoma) HRE-bla reporter, beta-lactamase ratio, CoCl2, 17 h; activation: stronger effect = higher value
# How it was run: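 HRE-bla ME-180 assay for agonist-like enhancement of an EC50 CoCl2 stimulus: 17 h at 37 degrees Celsius, CCF4 for 2.5 h, ratiometric 460/530 nm signal converted to %Activity and fitted to AC50.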
# [18] = measured here: cell count channel max response
# [19] = measured here: lipid channel max response
Structure (SMILES),Potency [1],"activity change, negative = inhibition [2]",Potency [3],"activity change, negative = inhibition [4]",Potency [5],Potency [6],Potency [7],"activity change, negative = inhibition [8]","max response [8, 18]","max response [8, 19]",Potency [9],Potency [10],Potency [11],Potency [12],Potency [13],"activity, negative = inhibition [14]",Potency [15],Potency [16],activation [17],Potency [17]
COCCn1c(=O)c(-c2ccccc2)nc2cnc(N(C)C)nc21,> 11.4 µM (inactive),-2% (inactive),3.16 µM (active),10.9% (inactive),> 9.22 µM (inactive),> 46 µM (inactive),inactive,6.53% (inactive),12.4%,13.8%,inactive,inactive,inactive,inactive,,,,,,
COCCn1c(=O)c(C)nc2cnc(Oc3cccc(Cl)c3)nc21,> 11.4 µM (inactive),-12% (inactive),12.6 µM (active),10.5% (inactive),> 9.22 µM (inactive),> 46 µM (inactive),inactive,4.18% (inactive),15.1%,17.8%,inactive,inactive,inactive,inactive,inactive,,,,,
COCCn1c(=O)c(-c2ccccc2)nc2cnc(N3CCN(C)CC3)nc21,> 11.4 µM (inactive),-12.6% (inactive),,7.66% (inactive),> 9.22 µM (inactive),> 46 µM (inactive),,3.96% (inactive),11.4%,16.1%,inactive,inactive,inactive,inactive,inactive,-8.44% (inactive),inactive,,,
Cc1ccccc1-c1cncnc1N1CCN(C)CC1,> 11.4 µM (inactive),7.79% (inactive),15.8 µM (active),,> 46 µM (inactive),> 46 µM (inactive),inactive,4.3% (inactive),4.53%,8.66%,inactive,inactive,inactive,inactive,inactive,11.4% (inactive),inactive,1.58 µM (active),,
COc1ccccc1CNc1ncnc2ccc(-c3ccccc3OC)cc12,> 11.4 µM (inactive),-19.9% (inactive),1 µM (active),,> 46 µM (inactive),> 46 µM (inactive),,-20% (inactive),-10.4%,-24.8%,4.47 µM (active),4.47 µM (active),1.58 µM (active),inactive,inactive,,,6.31 µM (active),,
Cc1nc2cnc(N3CCN(C)CC3)nc2n(C2CC2)c1=O,> 11.4 µM (inactive),-13.1% (inactive),,-3.47% (inactive),> 9.22 µM (inactive),> 46 µM (inactive),,3.22% (inactive),14.4%,16.3%,inactive,inactive,inactive,inactive,inactive,-9.11% (inactive),,,,
COCCn1c(=O)c(-c2ccccc2)nc2cnc(Nc3cccc(OC)c3)nc21,> 11.4 µM (inactive),,3.98 µM (active),-5.93% (inactive),> 9.22 µM (inactive),> 46 µM (inactive),,1.38% (inactive),-0.938%,0.127%,inactive,inactive,inactive,inactive,inactive,-18.3% (inactive),,,,
Cc1ccccc1-c1nc(N2CCOCC2)c2ccccc2n1,> 11.4 µM (inactive),4.71% (inactive),2 µM (active),-2.19% (inactive),> 46 µM (inactive),> 46 µM (inactive),inactive,6.43% (inactive),31.7%,38.9%,15.8 µM (active),15.8 µM (active),12.6 µM (active),28.2 µM (active),inactive,4.23% (inactive),,,11% (inactive),
COCCn1c(=O)c(-c2cccs2)nc2cnc(N3CCN(C)CC3)nc21,> 11.4 µM (inactive),,15.8 µM (active),,> 9.22 µM (inactive),> 46 µM (inactive),,1.3% (inactive),18.6%,19.9%,inactive,inactive,inactive,inactive,inactive,12% (inactive),inactive,,,2.51 µM (active)
COc1ccc(-n2c(=O)c(-c3cn(C)c4ccccc34)nc3cnc(N4CCNCC4)nc32)cc1,,26.2% (inactive),15.8 µM (active),,> 9.22 µM (inactive),> 46 µM (inactive),inactive,7.55% (inactive),16.8%,26.4%,inactive,inactive,inactive,inactive,,,inactive,,,3.16 µM (active)
COc1ccc(CNc2ccnc(-c3ccccc3CN(C)C)n2)c(OC)c1,,5.22% (inactive),15.8 µM (active),-25.3% (inactive),> 46 µM (inactive),> 46 µM (inactive),inactive,3.1% (inactive),26.9%,28.6%,inactive,inactive,inactive,inactive,inactive,9.04% (inactive),,,,
CN(C)Cc1ccccc1-c1cc(NCc2ccccc2)ncn1,> 11.4 µM (inactive),-0.0154% (inactive),inactive,,> 46 µM (inactive),> 46 µM (inactive),,4.72% (inactive),6.7%,9.63%,inactive,inactive,inactive,inactive,inactive,12.3% (inactive),,,,
